The record followed here is PubChem BioAssay.

Experiment [1] can be described thus: reducers of endogenous Her2 protein level, primary screen, SKBR3 breast tumor cells, AlphaScreen, ATP viability (AID 461;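 active = Her2 level under about 52% in both replicate screens, with viability over 70% of control, limit read from the data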;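 for Her2 level: lower value means less Her2 protein in the cells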;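 for viability: percent of carrier control wells set as 100% viability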). The settings on record: 18-24 h, measured here: SKBR3 viability, ATP luminescence, at 10 µM.
For experiment [2], the target named is Receptor tyrosine-protein kinase erbB-2 (Homo sapiens) (UniProt P04626). The description is as above. The settings on record: 18-24 h, at 10 µM, stronger effect = lower value.
A short description of experiment [3]: SK-BR-3 cell growth inhibitors, pilot screen, 24 h, human (AID 572).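 Note: compound exposure lasted between 18 and 24 h rather than exactly 24 h; 100% = carrier-treated control wells.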 The settings on record: SK-BR-3 viability, CellTiter-Glo luminescence, at 10 µM, stronger effect = lower value.
A short description of experiment [4]: HUVEC growth inhibition – cell-based, human, primary screen (AID 575;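 active = viability at or below 30% in both replicate assays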;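 note: 100% = median of untreated cell wells with 0.1% DMSO on each plate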). Particulars: HUVEC proliferation, CellTiter-Glo luminescence, 72 h; at 10 µM; stronger effect = lower value. Background: Cellular ATP, detected with luciferase, serves as a proxy for viable cell number.
The nature of experiment [5]: growth inhibitors of H69AR lung tumor, primary screen, human, duplicate replicates (AID 580;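 active = viability at or under a set limit in both replicates, limit being median viability minus 3 SD, cut at about 48% in these data, passing the limit was not always enough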;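 note: 100% = mean luminescence of untreated wells and 0% = no signal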). The settings on record: H69AR lung tumor cells viability, ATP luminescence, 72 h; at 10 µM; stronger effect = lower value.
Experiment [6] can be described thus: reversal of MRP1-mediated doxorubicin resistance, pilot screen, H69AR cells, doxorubicin co-treatment (AID 601;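 active = viability loss from added drug above about 55%, and viability with drug at most 40%, in both replicates, limit read from the data, passing the limit was not always enough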). The settings on record: CellTiter-Glo, 72 h, at 10 µM; for differential viability (reversal): stronger effect = higher value.
A short description of experiment [7]: 384-well plate pilot, post-Golgi transport modulator project, inhibition of yeast transport mutant growth (AID 636; in the data active = inhibition above about 31%). Particulars: absorbance 615 nm, about 18 h, stronger effect = higher value.
Experiment [8] can be described thus: growth suppression of yeast trafficking mutant, preliminary HTS, modulators of trafficking downstream of Golgi apparatus project, 1536-format plate, OD 615 nm (AID 637; in the data active = inhibition above about 30%). The settings on record: yeast transport mutant growth, absorbance 615 nm, 18 h; stronger effect = higher value.
Experiment [9] in a line: OD615 S. cerevisiae growth inhibition, permissive medium, pilot counter-assay, permissive growth control for S. cerevisiae lifespan shortening project (AID 705;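 active = growth inhibition above 25% in both replicates, a cutoff set 3 SD above the mean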). The settings on record: OD615, 24 h, at 10 µM, stronger effect = higher value.
Experiment [10] is described as follows: Restrictive medium S. cerevisiae growth inhibition, OD615, pilot screen of yeast lifespan reduction project, restrictive growth control (AID 706;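 active = growth inhibition above a set limit, 3 SD over mean compound inhibition, in both replicates, cut at about 43% in these data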;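 note: modified DeaD lifespan yeast strain shifted to restrictive glucose medium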). The settings on record: OD615, 48 h, at 10 µM, stronger effect = higher value.
Experiment [11] in a line: viability gain of MRP-1-high H69AR cells under doxorubicin, pilot screen, MRP-1 activator project, CellTiter-Glo, duplicate (AID 807;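 active = viability increase at or above a cutoff of the median across tested compounds plus 3 SD, cut at about 8.5% in these data, passing the limit was not always enough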;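 note: compound pretreatment 18-22 h then 72 h combined with doxorubicin; 0% = doxorubicin alone and 100% = vehicle without doxorubicin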). Particulars: H69AR viability with doxorubicin, CellTiter-Glo luminescence; at 10 µM; stronger effect = higher value.
Experiment [12] is described as follows: growth suppression of beta-catenin knockout HCT116, pilot screen, human colon tumor cells (AID 823;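 active = cell viability at or below a set limit in both duplicate runs, the limit being the all-compound median minus 4 SD, cut at about 23% in these data, passing the limit was not always enough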;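 note: 0% = wells killed by 20 µM Hyamine and 100% = untreated DMSO cell wells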). The settings on record: CellTiter-Glo, 60 h, at 10 µM, stronger effect = lower value.
The nature of experiment [13]: growth suppression of PTEN-deleted HCT116, pilot screen, cell-based, HCT116 clonal line, CellTiter-Glo (AID 824;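 active = viability at or below 27.92% in each of two runs, the all-compound median minus 4 SD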;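 note: 0% = 20 µM Hyamine control and 100% = vehicle cell control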). Particulars: 60 h, at 10 µM, stronger effect = lower value.
Experiment [14] in a line: inhibitors of the yeast RAM network, pilot screen, dse1pr::URA3 reporter, 5-FOA selection (AID 869;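 active = inhibition over a set limit, the all-compound mean plus 3 SD, in both replicate runs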;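 note: 0% = DMSO wells with no growth and 100% = 10 µM 1-NA-PP1 with full growth; RAM network block rescues cells from 5-FOA so hits raise OD615 growth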). Particulars: S. cerevisiae dse1pr::URA3 5-FOA growth, OD615, 2 d; at 10 µM; stronger effect = higher value; strain carries analog-sensitive mutant Cbk1 kinase.
Experiment [15] can be described thus: RAM signaling pathway blockade in yeast – S. cerevisiae, Pdr1DBD-CYC8 efflux-inhibited sensitized strain, primary screen (AID 1298;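 active = RAM network inhibition above 8.4% in each of two replicates, 3 SD over the compound average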;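 note: 0% = DMSO untreated cells without growth and 100% = 10 µM 1-NA-PP1 full growth; higher means more yeast growth rescued from 5-FOA killing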). Particulars: S. cerevisiae cbk1-as DSE1-URA3 strain, 5-FOA growth OD615, 2 d; at 50 µM; stronger effect = higher value.
Where [16] appears, read: H69AR cells + 2 uM doxorubicin, measured here: viability with 2 uM doxorubicin, stronger effect = lower value.
Setting [17] is: H69AR cells, compound alone cytotoxicity.

Inconclusive results are not listed. Active and inactive are the calls of the source.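 Rule for the calls, unless noted: active = viability at or below 10% of carrier control in both of two separate runs; inconclusive = viability at or below 10% in only one of the two runs; inactive = the rest.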

Chain of Receptor tyrosine-protein kinase erbB-2 (Homo sapiens) (P04626 whole entry, looked up): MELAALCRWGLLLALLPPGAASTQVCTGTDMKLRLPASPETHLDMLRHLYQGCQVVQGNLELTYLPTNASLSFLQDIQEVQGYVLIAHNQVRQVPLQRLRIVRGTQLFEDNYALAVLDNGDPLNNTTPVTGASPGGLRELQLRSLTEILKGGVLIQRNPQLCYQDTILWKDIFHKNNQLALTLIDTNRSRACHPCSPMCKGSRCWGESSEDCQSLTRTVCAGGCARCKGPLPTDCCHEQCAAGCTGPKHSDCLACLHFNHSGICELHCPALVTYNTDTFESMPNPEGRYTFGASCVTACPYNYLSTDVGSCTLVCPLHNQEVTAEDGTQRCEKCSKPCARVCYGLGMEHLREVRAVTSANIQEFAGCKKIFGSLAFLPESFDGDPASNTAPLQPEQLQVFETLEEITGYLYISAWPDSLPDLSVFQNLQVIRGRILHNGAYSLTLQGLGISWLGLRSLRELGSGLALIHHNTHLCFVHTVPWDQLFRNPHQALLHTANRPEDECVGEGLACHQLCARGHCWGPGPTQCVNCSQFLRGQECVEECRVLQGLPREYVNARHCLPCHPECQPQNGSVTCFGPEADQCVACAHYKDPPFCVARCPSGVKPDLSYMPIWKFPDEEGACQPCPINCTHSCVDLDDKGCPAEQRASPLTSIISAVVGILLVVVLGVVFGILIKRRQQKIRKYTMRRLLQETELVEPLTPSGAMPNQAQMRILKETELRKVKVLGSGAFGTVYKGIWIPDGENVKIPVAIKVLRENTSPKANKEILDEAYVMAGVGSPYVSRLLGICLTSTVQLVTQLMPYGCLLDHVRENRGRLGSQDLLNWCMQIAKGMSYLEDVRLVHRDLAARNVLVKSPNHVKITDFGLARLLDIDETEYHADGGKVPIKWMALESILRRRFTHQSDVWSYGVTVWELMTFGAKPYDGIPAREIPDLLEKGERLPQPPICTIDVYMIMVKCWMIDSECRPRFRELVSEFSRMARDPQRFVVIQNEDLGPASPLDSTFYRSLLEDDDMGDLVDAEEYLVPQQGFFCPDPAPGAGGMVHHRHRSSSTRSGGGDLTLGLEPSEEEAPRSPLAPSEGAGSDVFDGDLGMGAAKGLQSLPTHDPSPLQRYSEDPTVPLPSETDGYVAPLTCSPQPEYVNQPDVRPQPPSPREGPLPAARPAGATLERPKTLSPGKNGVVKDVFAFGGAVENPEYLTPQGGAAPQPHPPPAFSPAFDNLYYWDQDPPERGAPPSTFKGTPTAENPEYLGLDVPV

Consider `O=C(c1sc2ccccc2c1Cl)N(Cc1cccs1)C1CCS(=O)(=O)C1` (stereo not drawn), for which the viability (usually a read-out of living cells in per cent, often relative to untreated cells) in experiment [1] was 100%; in experiment [3] it was 100% (inactive); in experiment [4] it was 73.2% (inactive); in experiment [5] it was 85.5% (inactive); in experiment [6] (setting [16]), 81.8%; in experiment [6] (setting [17]) it was 85.5%. Further, the viability in [12] is 92.2% (inactive); in experiment [13], 86.5% (inactive). Moreover, the Her2 level in experiment [2] is 100% (inactive). For the same compound, in experiment [6] (H69AR cells + 2 uM doxorubicin), the differential viability (reversal) is 3.69% (inactive). Besides, the values for the inhibition in experiment [7], in experiment [8] and in experiment [14] were 1.07% (inactive), 0.17% (inactive) and 0.395% (inactive), respectively. The results for the growth inhibition in [9] and in experiment [10] were -7.52% (inactive) and -11.5% (inactive), respectively. In addition, the viability increase in experiment [11] was -4.05% (inactive). For the same compound, the RAM network inhibition in experiment [15] is 7.16% (inactive).
For the compound `CCCSC1=C(C#N)C(c2cc(OC)ccc2OC)CC(=O)N1` (stereo not drawn), the viability is 93% in [1]; 93% (inactive) in [3]; 98.3% (inactive) in experiment [4]; 89.1% (inactive) in experiment [5]; 83.1% in experiment [6] (setting [16]); 89.1% in experiment [6] (setting [17]). Also, the viability was 92.5% (inactive) in experiment [12] and 92.9% (inactive) in experiment [13]. In [2], the Her2 level is 92% (inactive). The differential viability (reversal) in [6] (H69AR cells + 2 uM doxorubicin) was 5.96% (inactive). For the same compound, the inhibition (in general, the drop in the measured response relative to a control, in per cent) is -4.4% (inactive) in experiment [7], -0.33% (inactive) in experiment [8] and 1.42% (inactive) in [14]. Also, the growth inhibition in [9] is -0.855% (inactive); in experiment [10], -3.12% (inactive). Also, the viability increase in experiment [11] was -0.44% (inactive). The RAM network inhibition in [15] is 0.78% (inactive).
For the compound `CN(C)c1cc(NC(=O)CN2CCOCC2)c2ccccc2n1`, the viability in experiment [1] was 110%; in experiment [3], 110% (inactive); in experiment [4], 90.2% (inactive); in experiment [5], 85.8% (inactive); in experiment [6] (setting [16]) it was 85%; in experiment [6] (setting [17]), 85.8%. Moreover, the viability in experiment [12] was 100% (inactive); in [13], 99.4% (inactive). The Her2 level in [2] is 100% (inactive). For the same compound, in experiment [6] (H69AR cells + 2 uM doxorubicin), the differential viability (reversal) is 0.73% (inactive). The inhibition in experiment [7] was -5.47% (inactive); in [8] it was 7.17% (inactive); in [14], -0.365% (inactive). Besides, the results for the growth inhibition in experiment [9] and in [10] were -12.2% (inactive) and -11% (inactive), respectively. In experiment [11], the viability increase is -1.8% (inactive). Moreover, the RAM network inhibition in experiment [15] was 0.06% (inactive).
For the compound `COc1cccc(-n2c(SCC(=O)N3CCCC3)nc3c([nH]c4ccccc43)c2=O)c1`, the viability in experiment [1] was 83%; in experiment [3], 83% (inactive); in [4], 74.5% (inactive); in [5], 76.1% (inactive); in experiment [6] (setting [16]), 77.9%; in [6] (setting [17]), 76.1%. The figures for the viability in experiment [12] and in experiment [13] were 90.3% (inactive) and 85.7% (inactive), respectively. Also, in experiment [2], the Her2 level was 80.5% (inactive). For the same compound, the differential viability (reversal) in experiment [6] (H69AR cells + 2 uM doxorubicin) is -1.79% (inactive). The inhibition in experiment [7] is -5.2% (inactive); in experiment [8], -1.83% (inactive); in experiment [14] it was 1.42% (inactive). Also, the growth inhibition in [9] is -8.48% (inactive); in experiment [10] it was -21.2% (inactive). In addition, in [11], the viability increase is -6.23% (inactive). Moreover, the RAM network inhibition in experiment [15] is 7.87% (inactive).
Regarding `CCC(=O)Nc1cccc(Br)c1`, the viability in [1] is 114%; in experiment [3], 114% (inactive); in experiment [4], 113% (inactive); in experiment [5], 95.4% (inactive); in experiment [6] (setting [16]), 97.7%; in [6] (setting [17]), 95.4%. Also, the viability in experiment [12] is 96.4% (inactive); in [13], 85.5% (inactive). In addition, the Her2 level in experiment [2] was 116% (inactive). For the same compound, the differential viability (reversal) in experiment [6] (H69AR cells + 2 uM doxorubicin) was -2.25% (inactive). Further, the inhibition was -4.4% (inactive) in [7], -8.06% (inactive) in experiment [8] and -0.04% (inactive) in [14]. Further, the growth inhibition in [9] was -9.21% (inactive); in experiment [10] it was 2.72% (inactive). For the same compound, the viability increase in [11] was -0.82% (inactive). In addition, in experiment [15], the RAM network inhibition is -0.05% (inactive).
Regarding `Cc1ccc2c(c1)-c1c(cnn1CC(=O)NC(C)CCc1ccco1)CO2` (stereo not drawn), the viability was 85.5% in [1]; 85.5% (inactive) in [3]; 91.5% (inactive) in experiment [4]; 85.9% (inactive) in experiment [5]; 91.1% in experiment [6] (setting [16]); 85.9% in experiment [6] (setting [17]). The values for the viability in experiment [12] and in experiment [13] were 88.8% (inactive) and 87% (inactive), respectively. The Her2 level in [2] was 87% (inactive). Besides, the differential viability (reversal) in experiment [6] (H69AR cells + 2 uM doxorubicin) was -5.22% (inactive). The results for the inhibition in [7], in [8] and in [14] were -4.36% (inactive), 0.83% (inactive) and 2.04% (inactive), respectively. Also, the results for the growth inhibition in [9] and in experiment [10] were -10.4% (inactive) and -5.76% (inactive), respectively. Also, in experiment [11], the viability increase is -3.78% (inactive). Further, in experiment [15], the RAM network inhibition was 7.88% (inactive).
Take `Cc1ccc(C)c(NC(=O)CSc2nnc(-c3ccccc3)o2)c1`: the viability in [1] was 89.5%; in experiment [3] it was 89.5% (inactive); in [4], 111% (inactive); in [5] it was 89.6% (inactive); in [6] (setting [16]) it was 80.1%; in experiment [6] (setting [17]), 89.6%. Moreover, the viability was 95.9% (inactive) in experiment [12] and 97.2% (inactive) in experiment [13]. In addition, the Her2 level in [2] was 104% (inactive). Further, in experiment [6] (H69AR cells + 2 uM doxorubicin), the differential viability (reversal) is 9.51% (inactive). Further, the inhibition in experiment [7] is -6.4% (inactive); in [8], -4.5% (inactive); in experiment [14], 0.49% (inactive). The growth inhibition was -4.45% (inactive) in experiment [9] and -0.695% (inactive) in experiment [10]. In [11], the viability increase is 1.83% (inactive). For the same compound, the RAM network inhibition in experiment [15] was 1.79% (inactive).
On to `CCCSc1nnc2nc3c(nn12)c1ccccc1n3C`, for which the viability in experiment [1] is 86%; in experiment [3], 86% (inactive); in experiment [4] it was 98.9% (inactive); in [5] it was 89.3% (inactive); in experiment [6] (setting [16]), 86.9%; in experiment [6] (setting [17]), 89.3%. Besides, the viability in experiment [12] is 105% (inactive); in experiment [13], 97% (inactive). The Her2 level in experiment [2] is 85.5% (inactive). For the same compound, the differential viability (reversal) in experiment [6] (H69AR cells + 2 uM doxorubicin) was 2.42% (inactive). The inhibition was -0.27% (inactive) in experiment [7], 7.21% (inactive) in experiment [8] and 1.27% (inactive) in experiment [14]. Also, the figures for the growth inhibition in [9] and in experiment [10] were 3.75% (inactive) and 2.38% (inactive), respectively. In addition, in experiment [11], the viability increase is -4.48% (inactive). Further, the RAM network inhibition in [15] was 0.96% (inactive).
For the compound `COc1ccc(C2CC(c3ccc(OC)cc3)n3nc(N)nc3N2)cc1` (stereo not drawn), the viability in experiment [1] is 97.5%; in [3], 97.5% (inactive); in experiment [4], 88% (inactive); in experiment [5] it was 82.2% (inactive); in experiment [6] (setting [16]) it was 85.1%; in experiment [6] (setting [17]), 82.2%. In addition, the viability in experiment [12] is 105% (inactive); in experiment [13], 98.1% (inactive). Further, the Her2 level in [2] was 98% (inactive). Further, the differential viability (reversal) in experiment [6] (H69AR cells + 2 uM doxorubicin) was -2.91% (inactive). Besides, the inhibition was 0.77% (inactive) in experiment [7], 0.17% (inactive) in experiment [8] and 1.62% (inactive) in experiment [14]. The results for the growth inhibition in experiment [9] and in experiment [10] were 7.76% (inactive) and 16.3% (inactive), respectively. The viability increase in [11] is 0.09% (inactive). Besides, in experiment [15], the RAM network inhibition is 3.07% (inactive).
